# Compound activity from PubChem.
# Rce1 inh = inhibitors of yeast Ras-converting enzyme; calls only; hit rate 0.27% among 290,000; yeast membranes, quenched prenylated peptide cleavage fluorescence; Q03530; AID 2563;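 active means fall in fluorescence gain of 50% or more versus controls, with final raw signal at or below 3038400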;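 further: plate controls were neutral control wells for no effect and wells lacking membranes for full effect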
# UBC13 polyUb = blocks human UBC13 polyubiquitin chain formation. P61088. TR-FRET. inhibition, % at 20 µM. hit rate 0.47% among 330,000. AID 485273; in the data active means inhibition above about 45%, passing the limit was not always enough
# MEKK2mut PB1 HTS = signal of MEK5 binding to mutant human MEKK2 PB1 domain. bead flow cytometry, Alexa488-MEK5 binding to MEKK2 mutant. percent response, % at 10 µM. hit rate 0.35% among 290,000. AID 1530; in the data active means percent response above about 24%, passing the limit was not always enough
# MEKK2wt PB1 HTS = raises or lowers MEK5 binding to wildtype human MEKK2 PB1 domain. Q9Y2U5. bead flow cytometry, Alexa488-MEK5 binding to MEKK2 WT; actives lie on both sides. binding response (% of control), % at 10 µM. hit rate 1.1% among 290,000. AID 1531; in the data active means binding response below about 67% or above about 130%
# MEKK3 PB1 HTS = MEKK3-MEK5 PB1 interaction, increase or decrease. Q99759. bead-based flow cytometry, Alexa488-MEK5 binding to MEKK3; actives lie on both sides; 0 = blocked by unlabeled MEK5, 100 = vehicle. binding response (% of control), % at 10 µM. hit rate 1.4% among 290,000. AID 1529;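 active means binding response more than 3 SD above or below the average of its plate-row segment, actives on both sides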;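 further: Alexa488 bead fluorescence after subtracting the streptavidin-only scavenger bead signal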
# Target sequence (Q99759 whole entry, looked up): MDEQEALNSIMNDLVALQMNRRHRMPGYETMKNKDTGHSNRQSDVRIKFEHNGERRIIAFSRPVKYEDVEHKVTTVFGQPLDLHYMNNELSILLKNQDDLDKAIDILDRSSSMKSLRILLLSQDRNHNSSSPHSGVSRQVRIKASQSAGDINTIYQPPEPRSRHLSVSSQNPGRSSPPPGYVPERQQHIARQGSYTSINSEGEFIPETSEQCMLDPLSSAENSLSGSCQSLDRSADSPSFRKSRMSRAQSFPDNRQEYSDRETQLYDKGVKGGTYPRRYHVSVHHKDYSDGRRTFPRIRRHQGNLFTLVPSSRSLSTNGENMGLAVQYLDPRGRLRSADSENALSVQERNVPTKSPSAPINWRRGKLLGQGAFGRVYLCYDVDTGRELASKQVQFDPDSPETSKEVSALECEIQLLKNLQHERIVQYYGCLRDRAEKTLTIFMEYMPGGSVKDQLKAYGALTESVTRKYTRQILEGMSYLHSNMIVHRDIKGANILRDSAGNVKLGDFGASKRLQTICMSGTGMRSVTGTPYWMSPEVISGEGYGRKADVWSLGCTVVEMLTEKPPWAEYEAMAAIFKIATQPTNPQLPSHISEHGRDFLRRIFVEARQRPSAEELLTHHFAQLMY
# MEKK2wt confirm = raises or lowers MEK5 binding to wildtype human MEKK2, retest | shares compounds with MEKK3 PB1 HTS | bead flow cytometry, Alexa488-MEK5 binding to MEKK2 WT; actives lie on both sides | binding response (% of control), % at 10 µM | hit rate 2.4% among 5,900 | AID 1892; in the data active means binding response below about 16% or above about 210%; inactive means in between
# MEKK2mut-MEK5 = signal of MEK5 binding to mutant human MEKK2, retest | shares compounds with MEKK3 PB1 HTS | bead flow cytometry, Alexa488-MEK5 binding to MEKK2 mutant | percent response, % at 10 µM | hit rate 2% among 5,900; in the data active means percent response mostly above about 71%, no sharp cut-off; inactive means mostly below about 38%;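 further: higher means compound restores mutant binding toward wildtype level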
# MEKK3 confirm = MEKK3-MEK5 PB1 inhibition, single concentration confirmation; hit rate 1.8% among 5,900; bead flow cytometry, Alexa488-MEK5 binding to MEKK3; hits give low values; shares compounds with MEKK3 PB1 HTS; binding response (% of control), % at 10 µM; AID 1894;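 active means binding response below 72% of control, or above a set upper limit, though filed actives all read lower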;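 further: 100% = DMSO only wells and 0% = binding blocked by excess unlabeled MEK5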
# * = called active by the depositor; i = inactive; ? = inconclusive; / = not tested or not shown; [ ] = dose if it differs, or a comment. An excerpt weighted towards active compounds, which were near 2.5% of everything screened.
SMILES,Rce1 inh,UBC13 polyUb,MEKK2mut PB1 HTS,MEKK2wt PB1 HTS,MEKK3 PB1 HTS,MEKK2wt confirm,MEKK2mut-MEK5,MEKK3 confirm
COc1ccc(C(CC(=O)N2CCCCC2)c2c(OC)cc(OC)c3c(-c4ccccc4)cc(=O)oc23)cc1 (configuration not stated),i,-18,-1,93,99,/,/,/
CCN1/C(=C/c2ccc3cc(C)ccc3[n+]2CC)Sc2cc(C)ccc21,/,/,-4,11*[inhibitor],51*[inhibitor],31,-37,74
Cc1nn(CC(=O)N2CCN(c3cccc(C(F)(F)F)c3)CC2)c(=O)c2cccn12,i,1,6,104,103,/,/,/
O=C(CNC(=S)NC(=O)c1ccccc1Br)c1ccccc1,i,10,6,103,104,/,/,/
Cc1[nH]c2c(ccc3ccccc32)c1C1C(CCN)C1(C)C (configuration not stated),i,26,37,208*,107,166,41,108
O=C(O)c1ccc(N2CC3CC(C2)c2cccc(=O)n2C3)c(NC(=S)Nc2ccc(Cl)cc2Cl)c1 (configuration not stated),i,-13,-30,17*[inhibitor],65*[inhibitor],91,-7,95
Nc1ccc(Sc2cc(Cl)nc(N)n2)cc1,i,-3,-2,99,101,/,/,/
Cc1cccc(N2CC(C(=O)O)CC2=O)c1C (configuration not stated),i,10,16,95,99,/,/,/
CCN1C(c2ccccc2)=C(c2ccccc2)S/C1=C\C=C1/SC(=S)N(C)C1=O,i,3,-22,-8.0*,33*[inhibitor],46,-44,70*
Cc1ccc(NC(=O)CSc2nc(=O)n(CCCN3CCOCC3)c3c2CCCC3)c(C)c1,i,5,/,/,/,/,/,/
C=CCNS(=O)(=O)c1cccc2cc(C(=O)O)c(O)cc12,i,9,9,136*,134*,97,-2,96
COc1ccc(C2C(C(=O)Nc3cc(C)on3)c3ccccc3C(=O)N2C)cc1OC (configuration not stated),/,3,-15,0.0*[inhibitor],0.0*[inhibitor],104,-1,103
CCCOc1ccc(N2C(=O)CC(NCc3ccc(S(N)(=O)=O)cc3)C2=O)cc1 (configuration not stated),i,-2,-7,104,99,/,/,/
COc1ccc([N+](=O)[O-])cc1NC(=O)c1ccc(C)o1,i,5,1,109,187*,96,-1,95
Cc1ccc(C(=O)OC2OC(=O)C(Cl)=C2N2CCOCC2)cc1 (configuration not stated),i,5,-2,97,92,/,/,/
CN(C)CCCN1C(=O)C2CCc3[nH]c4ccccc4c3C2C1=O (configuration not stated),i,-11,-2,97,94,/,/,/
Cc1cc(C)cc(NC(=O)CSc2ccc(-c3ccco3)nn2)c1,i,-9,27,115,109,/,/,/
CCN(CC)CCCNC(=O)c1cc(-c2ccccc2)c(N2CCCCC2)s1,i,43,26*,161*,105,162,41,107
Nc1ccccc1NC(=O)c1ccccc1N,?,1,-16,3.0*[inhibitor],3.0*[inhibitor],100,-6,103
Cn1cccc1CC(=O)NNC(=O)Nc1cccc(Cl)c1,i,-16,-1,105,129*,106,5,104
Cc1ccc(C)c(NS(=O)(=O)c2c(C)nc3sccn3c2=O)c1,i,-12,-3,94,100,/,/,/
CCOc1ccc(-c2nnc(NC(=O)Cc3cc(OC)c(OC)c(OC)c3)o2)cc1,i,-8,7,105,103,/,/,/
CCN1C(=O)/C(=C/C=C2/Sc3ccc4ccccc4c3N2CCO)SC1=S,i,-22,-3,8.0*[inhibitor],90,73,-33,85
O=C(CN1CCCC1)NCC12CC3CC(CC(C3)C1)C2,i,-3,-5,91,82*[inhibitor],101,3,103
Nc1nc2c(F)cccc2s1,i,-12,0,102,133*,102,1,99
SMILES,Rce1 inh,UBC13 polyUb,MEKK2mut PB1 HTS,MEKK2wt PB1 HTS,MEKK3 PB1 HTS,MEKK2wt confirm,MEKK2mut-MEK5,MEKK3 confirm
Cc1ccc2sc(N(CCCN(C)C)C(=O)c3ccc(S(=O)(=O)N(C)C)cc3)nc2c1C,i,13,22,135,103,/,/,/
Clc1ccc(SCCn2ccnc2)cc1,i,0,-12,84,70*[inhibitor],96,4,98
Nn1cnnc1N/N=C\c1ccc(-c2ccccc2[N+](=O)[O-])o1,i,/,0,106,156*,97,-1,101
CC1(C)CC(=O)c2cnc(NC3CC3)nc2C1,/,-22,1,113,129*,94,-6,100
Cc1c(Br)c([N+](=O)[O-])nn1CC(=O)N1CCc2ccccc21,i,9,-1,99,98,/,/,/
CCC(=O)N1CCCC(C(=O)c2ccc(-c3ccccc3)cc2)C1 (configuration not stated),i,9,7,108,102,/,/,/
CC(=O)N1CCc2c(sc(NC(=O)Cc3ccccc3)c2C#N)C1,i,2,-1,98,100,/,/,/
COCc1ccc(CN2CCC(C(=O)Nc3cccc(-c4cccc(Cl)c4)c3)CC2)o1,/,29,25*,177*,108,180,39,111
COCCOC(=O)c1c(C)oc2ccc(NS(=O)(=O)c3ccccc3)cc12,i,14,0,98,100,/,/,/
Cn1nc(C(=O)NNC(=O)c2ccccc2Br)c2ccccc2c1=O,/,-6,/,/,/,/,/,/
Cc1ccc(C(C(=O)NC2CCCCC2)N(C(=O)Cc2c[nH]c3ccccc23)c2ccccc2C)o1 (configuration not stated),i,-6,1,105,128*,102,1,101
COc1ccc(CNCCC(c2ccc(OC)cc2)c2ccccc2OC)cc1 (configuration not stated),i,9,21,147*,106,149,41,104
COC(=O)CSC1=C(C#N)C(c2ccccc2)CC(=O)N1 (configuration not stated),i,-9,-27,-2.0*[inhibitor],2.0*[inhibitor],97,-3,98
CN(C)c1ccc(-c2cc(O)c3ncccc3c2)cc1,/,-24,/,/,/,/,/,/
CN(Cc1ccccc1)CC(O)COc1ccc(CNCCCOc2cccnc2)cc1 (configuration not stated),i,1,33,139*,101,144,34,110
COc1cc2c(cc1OC)C(C(=O)NC(C)c1ccccc1)CC(=O)N2 (configuration not stated),i,-4,5,107,101,/,/,/
CCOC(=O)C1=C(CN2CC(C)CC(C)C2)NC(=O)NC1c1ccc2c(c1)OCO2 (configuration not stated),/,4,-9,88,97,/,/,/
Cc1ccc2nc(-c3ccc(O)c(O)c3)cn2c1,i,-8,3,102,102,/,/,/
